# Many of the other results were omitted from the sample, so the strongest signals are more common in it than they were.
# B1: Factor H (Homo sapiens), P08603 (protein)
# chain: MRLLAKIICLMLWAICVAEDCNELPPRRNTEILTGSWSDQTYPEGTQAIYKCRPGYRSLGNVIMVCRKGEWVALNPLRKCQKRPCGHPGDTPFGTFTLTGGNVFEYGVKAVYTCNEGYQLLGEINYRECDTDGWTNDIPICEVVKCLPVTAPENGKIVSSAMEPDREYHFGQAVRFVCNSGYKIEGDEEMHCSDDGFWSKEKPKCVEISCKSPDVINGSPISQKIIYKENERFQYKCNMGYEYSERGDAVCTESGWRPLPSCEEKSCDNPYIPNGDYSPLRIKHRTGDEITYQCRNGFYPATRGNTAKCTSTGWIPAPRCTLKPCDYPDIKHGGLYHENMRRPYFPVAVGKYYSYYCDEHFETPSGSYWDHIHCTQDGWSPAVPCLRKCYFPYLENGYNQNYGRKFVQGKSIDVACHPGYALPKAQTTVTCMENGWSPTPRCIRVKTCSKSSIDIENGFISESQYTYALKEKAKYQCKLGYVTADGETSGSITCGKDGWSAQPTCIKSCDIPVFMNARTKNDFTWFKLNDTLDYECHDGYESNTGSTTGSIVCGYNGWSDLPICYERECELPKIDVHLVPDRKKDQYKVGEVLKFSCKPGFTIVGPNSVQCYHFGLSPDLPICKEQVQSCGPPPELLNGNVKEKTKEEYGHSEVVEYYCNPRFLMKGPNKIQCVDGEWTTLPVCIVEESTCGDIPELEHGWAQLSSPPYYYGDSVEFNCSESFTMIGHRSITCIHGVWTQLPQCVAIDKLKKCKSSNLIILEEHLKNKKEFDHNSNIRYRCRGKEGWIHTVCINGRWDPEVNCSMAQIQLCPPPPQIPNSHNMTTTLNYRDGEKVSVLCQENYLIQEGEEITCKDGRWQSIPLCVEKIPCSQPPQIEHGTINSSRSSQESYAHGTKLSYTCEGGFRISEENETTCYMGKWSSPPQCEGLPCKSPPEISHGVVAHMSDSYQYGEEVTYKCFEGFGIDGPAIAKCLGEKWSHPPSCIKTDCLSLPSFENAIPMGEKKDVYKAGEQVTYTCATYYKMDGASNVTCINSRWTGRPTCRDTSCVNPPTVQNAYIVSRQMSKYPSGERVRYQCRSPYEMFGDEEVMCLNGNWTEPPQCKDSTGKCGPPPPIDNGDITSFPLSVYAPASSVEYQCQNLYQLEGNKRITCRNGQWSEPPKCLHPCVISREIMENYNIALRWTAKQKLYSRTGESVEFVCKRGYRLSSRSHTLRTTCWDGKLEYPTCAKR
# B2: BT3172pd (Bacteroides thetaiotaomicron) (protein)
# chain: MLPLRAEHYYYKQISLKEGLPSNVRCILRDEQGFIWIGTKAGLGKFDGHQLKRYKHQANDPHSLLHNLIYQIAEDKQHNIWILTEKGIARYQQQSNNFTFPTDEEGNYITAYSFCLVPDGILFGGKDRIYKYSYKDSSLRLLQYFNANSFKITALSVWDSKTLLCCSRWTGLYLVDLQTGEHRRPPFDCGPEITSMITDSKNRIWIAPYSGGLRCYSRDGKLSASYTTHNSSLSNDIVLSLAEREEQLWIGTDGGGINILHPETGEISQLEYIPGRENYSLPANSILCLHNDYNNNVWAGSTCNGLISIREVSMKTYTDVVPGNDRGLSNGTVRSLYRQSPDSIWIGTDGGGINLFSPHTEKFTHYSSTWGDKVAFISGFTPGKLLISLFSKGVFVFNPATGEKQPFTIIDKETTTRLCNRGKSVNLYQNTPNTVLFLGDHIYQYHLKEKKFSTITEEEGKDIVGTLVPFDHQENLTYINDIKHIYELDDQTSRLKTVFECYTDTVISSVSHDEQGHFWIGSNFGLIHYDPVLKSRTLVPTNLFTEINMVLCDQKGKVWIGVDNMLFAYFIKEQKFVLFGESNGAIQNEYLPNARLVNEQGDAYIGGVKGMLRIDGQLLLNTSEMPELQLLDITINGESANHEWYNHPAKISVPWNSNISIRIMSREEDIFRQKIYRYQIEGLNNEYTESYNPELVIRSLLPGSYRIMASCTAKDGSWIPDQQVLELTVLPPWYRTHHHHHH
# What was measured:
# Assay in all cases: glycan array binding signal (z-score within array); higher = stronger binding
# Conditions in all cases: glycan notation: IUPAC condensed, linker removed
# [1] = target: Fuc(a1-2)Gal(b1-3)GalNAc(b1-3)Gal
# Outline: (§1)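 The binding signal is a Z-score computed within each array and averaged over linkers. Arrays of the same protein sequence at different concentrations or buffers were also averaged together. Data originate from 3228 arrays in the Consortium for Functional Glycomics database, kept only where the protein sequence was available.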
# [2] = target: Fuc(a1-2)Gal(b1-3)GalNAc(b1-3)Gal(a1-4)Gal(b1-4)Glc
# Outline: as §1
# [3] = target: Fuc(a1-2)Gal(b1-4)GlcNAc
# Outline: as §1
# [4] = target: Fuc(a1-2)[Gal(a1-3)]Gal
# Outline: as §1
# [5] = target: Fuc(a1-2)[GalNAc(b1-3)]Gal
# Outline: as §1
# [6] = target: Fuc(a1-3)[Gal(b1-4)]Glc6S
# Outline: as §1
# [7] = target: Gal(a1-3)[Gal(a1-4)]Gal(b1-4)GlcNAc
# Outline: as §1
# [8] = target: Gal(a1-4)Gal(b1-4)GlcNAc
# Outline: as §1
# [9] = target: Gal(b1-3)[GlcNAc(b1-6)]GalNAc
# Outline: as §1
# [10] = target: Gal(b1-4)GlcNAc(b1-3)Gal(b1-4)Glc
# Outline: as §1
# [11] = target: Gal(b1-4)GlcNAc(b1-3)[Gal(b1-4)GlcNAc(b1-6)]Gal(b1-4)GlcNAc
# Outline: as §1
# [12] = target: Gal(b1-4)GlcNAc(b1-6)Gal(b1-4)GlcNAc
# Outline: as §1
# [13] = target: Gal(b1-4)GlcNAc(b1-6)[Gal(b1-3)]GalNAc
# Outline: as §1
# [14] = target: Gal3S4S(b1-4)GlcNAc
# Outline: as §1
# [15] = target: Gal3S6S(b1-4)GlcNAc6S
# Outline: as §1
# [16] = target: Gal6S(b1-4)Glc6S
# Outline: as §1
# [17] = target: GlcNAc(a1-3)Gal(b1-4)GlcNAc
# Outline: as §1
# [18] = target: GlcNAc(b1-3)Man
# Outline: as §1
# [19] = target: GlcNAc(b1-3)[GlcNAc(b1-6)]GalNAc
# Outline: as §1
# [20] = target: GlcNAc(b1-4)Gal(b1-4)GlcNAc
# Outline: as §1
# [21] = target: GlcNAc(b1-4)GlcNAc(b1-4)GlcNAc(b1-4)GlcNAc(b1-4)GlcNAc(b1-4)GlcNAc
# Outline: as §1
# [22] = target: Kdn(a2-3)Gal(b1-3)GlcNAc
# Outline: as §1
# [23] = target: Man(a1-2)Man(a1-3)[Man(a1-2)Man(a1-6)]Man
# Outline: as §1
# [24] = target: Man(b1-4)GlcNAc
# Outline: as §1
# [25] = target: Neu5Ac(a2-3)Gal(b1-3)GalNAc6S
# Outline: as §1
# [26] = target: Neu5Ac(a2-3)Gal(b1-4)GlcNAc(b1-2)Man(a1-3)[Neu5Ac(a2-6)Gal(b1-4)GlcNAc(b1-2)Man(a1-6)]Man(b1-4)GlcNAc(b1-4)GlcNAc
# Outline: as §1
# [27] = target: Neu5Ac(a2-6)Gal(b1-4)GlcNAc(b1-2)Man(a1-3)[Neu5Ac(a2-6)Gal(b1-4)GlcNAc(b1-2)Man(a1-6)]Man(b1-4)GlcNAc(b1-4)GlcNAc
# Outline: as §1
# [28] = target: Neu5Gc(a2-3)Gal(b1-4)Glc
# Outline: as §1
# [29] = target: Neu5Gc(a2-6)GalNAc
# Outline: as §1
# [30] = target: GlcNAc(a1-4)Gal(b1-4)GlcNAc(b1-3)Gal(b1-4)GlcNAc
# Outline: as §1
# [31] = target: GlcNAc(b1-2)[GlcNAc(b1-6)]Man(a1-6)[GlcNAc(b1-4)][GlcNAc(b1-2)Man(a1-3)]Man(b1-4)GlcNAc(b1-4)GlcNAc
# Outline: as §1
# [32] = target: GlcNAc(b1-3)Gal(b1-4)GlcNAc(b1-3)Gal(b1-4)GlcNAc(b1-2)[GlcNAc(b1-3)Gal(b1-4)GlcNAc(b1-3)Gal(b1-4)GlcNAc(b1-6)]Man(a1-6)[GlcNAc(b1-3)Gal(b1-4)GlcNAc(b1-3)Gal(b1-4)GlcNAc(b1-2)Man(a1-3)]Man(b1-4)GlcNAc(b1-4)[Fuc(a1-6)]GlcNAc
# Outline: as §1
# [33] = target: GlcNAc(b1-3)GalNAc
# Outline: as §1
# [34] = target: Man(a1-3)[Man(a1-6)]Man
# Outline: as §1
# [35] = target: Man(a1-3)[Man(a1-6)]Man(b1-4)GlcNAc(b1-4)GlcNAc
# Outline: as §1
# [36] = target: Neu5Ac(a2-3)Gal(b1-3)[Fuc(a1-4)]GlcNAc
# Outline: as §1
# [37] = target: Neu5Ac(a2-3)Gal(b1-3)[GlcNAc(b1-6)]GalNAc
# Outline: as §1
# [38] = target: Neu5Ac(a2-3)Gal(b1-4)Glc
# Outline: as §1
# [39] = target: Neu5Ac(a2-3)Gal(b1-4)GlcNAc(b1-2)[Neu5Ac(a2-3)Gal(b1-4)GlcNAc(b1-4)]Man(a1-3)[GlcNAc(b1-4)][Neu5Ac(a2-3)Gal(b1-4)GlcNAc(b1-2)[Neu5Ac(a2-3)Gal(b1-4)GlcNAc(b1-6)]Man(a1-6)]Man(b1-4)GlcNAc(b1-4)GlcNAc
# Outline: as §1
# [40] = target: Neu5Ac(a2-3)Gal(b1-4)GlcNAc(b1-3)GalNAc
# Outline: as §1
# [41] = target: Neu5Ac(a2-3)Gal(b1-4)GlcNAc(b1-6)[Gal(b1-3)]GalNAc
# Outline: as §1
# [42] = target: Neu5Ac(a2-3)Gal(b1-4)GlcNAc6S
# Outline: as §1
# [43] = target: Neu5Ac(a2-3)Gal(b1-4)[Fuc(a1-3)]GlcNAc(b1-2)Man
# Outline: as §1
# [44] = target: Neu5Ac(a2-3)Gal6S(b1-4)GlcNAc
# Outline: as §1
# [45] = target: Neu5Ac(a2-6)Gal
# Outline: as §1
# [46] = target: Neu5Ac(a2-6)Gal(b1-4)GlcNAc(b1-2)Man(a1-6)[Gal(b1-4)GlcNAc(b1-2)Man(a1-3)]Man(b1-4)GlcNAc(b1-4)GlcNAc
# Outline: as §1
# [47] = target: Neu5Ac(a2-6)Gal(b1-4)GlcNAc(b1-3)Gal(b1-4)GlcNAc(b1-2)Man(a1-3)[Neu5Ac(a2-6)Gal(b1-4)GlcNAc(b1-3)Gal(b1-4)GlcNAc(b1-2)Man(a1-6)]GalNAc
# Outline: as §1
# [48] = target: Neu5Ac(a2-6)Gal(b1-4)GlcNAc(b1-3)Gal(b1-4)GlcNAc(b1-6)[Gal(b1-3)]GalNAc
# Outline: as §1
# [49] = target: Neu5Ac(a2-6)Gal(b1-4)GlcNAc(b1-3)[Neu5Ac(a2-6)Gal(b1-4)GlcNAc(b1-6)]GalNAc
# Outline: as §1
# [50] = target: Neu5Ac(a2-6)Gal(b1-4)GlcNAc(b1-6)GalNAc
# Outline: as §1
# [51] = target: Neu5Ac(a2-8)Neu5Ac(a2-3)Gal(b1-4)GlcNAc
# Outline: as §1
# [52] = target: Neu5Ac(b2-6)Gal(b1-4)GlcNAc
# Outline: as §1
# [53] = target: Neu5Ac(b2-6)GalNAc
# Outline: as §1
binder,measurement,setting,value
B1,glycan array binding signal (z-score),[1],3.46
same,glycan array binding signal (z-score),[2],0.586
same,glycan array binding signal (z-score),[3],3.15
same,glycan array binding signal (z-score),[4],-0.294
same,glycan array binding signal (z-score),[5],3.61
same,glycan array binding signal (z-score),[6],-0.418
same,glycan array binding signal (z-score),[7],-0.355
same,glycan array binding signal (z-score),[8],-0.467
same,glycan array binding signal (z-score),[9],-0.403
same,glycan array binding signal (z-score),[10],-0.248
same,glycan array binding signal (z-score),[11],-0.173
same,glycan array binding signal (z-score),[12],-0.316
same,glycan array binding signal (z-score),[13],-0.537
same,glycan array binding signal (z-score),[14],-0.168
same,glycan array binding signal (z-score),[15],11.8
same,glycan array binding signal (z-score),[16],0.498
same,glycan array binding signal (z-score),[17],-0.015
same,glycan array binding signal (z-score),[18],2.51
same,glycan array binding signal (z-score),[19],1
same,glycan array binding signal (z-score),[20],0.172
same,glycan array binding signal (z-score),[21],-0.101
same,glycan array binding signal (z-score),[22],1.99
same,glycan array binding signal (z-score),[23],0.253
same,glycan array binding signal (z-score),[24],-0.282
same,glycan array binding signal (z-score),[25],-0.221
same,glycan array binding signal (z-score),[26],0.231
same,glycan array binding signal (z-score),[27],-0.439
same,glycan array binding signal (z-score),[28],-0.053
same,glycan array binding signal (z-score),[29],-0.411
B2,glycan array binding signal (z-score),[30],-0.207
same,glycan array binding signal (z-score),[31],-0.604
same,glycan array binding signal (z-score),[32],-0.268
same,glycan array binding signal (z-score),[33],3.09
same,glycan array binding signal (z-score),[34],-0.387
same,glycan array binding signal (z-score),[35],0.075
same,glycan array binding signal (z-score),[36],-0.042
same,glycan array binding signal (z-score),[37],-0.406
same,glycan array binding signal (z-score),[38],4.78
same,glycan array binding signal (z-score),[39],-0.441
same,glycan array binding signal (z-score),[40],0.355
same,glycan array binding signal (z-score),[41],-0.43
same,glycan array binding signal (z-score),[42],2.43
same,glycan array binding signal (z-score),[43],-0.094
same,glycan array binding signal (z-score),[44],0.228
same,glycan array binding signal (z-score),[45],4.96
same,glycan array binding signal (z-score),[46],0.765
same,glycan array binding signal (z-score),[47],-0.692
same,glycan array binding signal (z-score),[48],6.02
same,glycan array binding signal (z-score),[49],5.76
same,glycan array binding signal (z-score),[50],0.094
same,glycan array binding signal (z-score),[51],-0.788
same,glycan array binding signal (z-score),[52],-1.02
same,glycan array binding signal (z-score),[53],0.736
